The experiment is described as follows: anti-Giardia activity of synthetic compounds – Compounds Australia Scaffold Library subset, 24/48 h, primary screen (AID 1794835).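 For inhibition: 0% = parasite counts in DMSO vehicle wells.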 The settings on record: Giardia lamblia BRIS/91/HEPU/1279 trophozoite counts, imaging, at 10 µM.
[1] abbreviates: measured here: growth inhibition at 24 h, stronger effect = higher value.

The whole screen tested about 2,500 compounds, of which about 45 (2%) were called active. Cut-off read from the data, not from the text of the source: active = inhibition mostly above about 45% (no sharp cut-off); inactive = mostly below about 37%. The full list was thinned out, with actives kept by preference.

One may read the inhibition as the change of the read-out against control, counted positive when it falls. In the case of `Cc1nc(C2(NC(=O)CCc3ncc(-c4ccccc4F)o3)CCCCC2)no1`, the inhibition result was “inactive”. On to `Cc1ccc(NC(=O)c2nnc(C3CCCN3C(=O)NC3CCCC3)s2)cc1` (stereo not drawn), for which the inhibition reads like this: (stronger effect = higher value) 4.4% (inactive); under setting [1], 1%. As to `CCN(Cc1cccs1)C(=O)CN1CCC(n2c(=O)[nH]c3ccccc32)CC1`, the inhibition entry is “inactive”. Regarding `Cc1ccc(NC(=O)CN2C(=O)C3CCCCN3c3ccc(C(=O)N4CCCC4)cc32)cc1` (stereo not drawn), the inhibition (stronger effect = higher value) was 62.4% (active) and the inhibition under setting [1] was found to be 35.5%. On the same counts, the results for `CN1CCN(CCNC(=O)CN2C(=O)C3CCCCN3c3ccc(C(=O)N4CCCC4)cc32)CC1` (stereo not drawn) are 13% (inactive) and 11.7%.

For `O=C(CN1C(=O)COc2ccc(C(=O)N3CCCCC3)cc21)NCc1ccccc1`, the inhibition result was “inactive”. As for `O=C(NCCCN1CCN(c2ccccc2)CC1)c1noc2c1CCCCC2`, for the setting “stronger effect = higher value”, the inhibition is 9.7% (inactive). On to `Cc1cccc(CC(=O)N2CCN(c3nc4cccnc4n(Cc4ccccc4)c3=O)CC2)c1`, for which the inhibition runs as follows: (stronger effect = higher value) 38.8% (inactive); under setting [1], 12.1%. `CCN1CCCc2cc(C(=O)N3CCOCC3)sc21`: the inhibition result was “inactive”. Consider `Cc1nccc2[nH]c(=O)c(C(=O)NCCCN(C)C3CCCCC3)cc12`, for which the molecule was called inactive. Under setting [1], this molecule returned an inhibition of 0.2%.

Consider `CCC1Cn2c(C(=O)NCCN(C)C3CCCCC3)cc3cccc(c32)O1` (stereo not drawn), for which the inhibition by setting is: (stronger effect = higher value) 53.7% (active); under setting [1], 13.8%. Turning to `Cc1cc(C)c2c(=O)n(CC(=O)Nc3ccc(Br)cc3)c(=O)n(C)c2n1`, the call was inactive. The same molecule showed an inhibition under setting [1] of 4.9%. As to `CCC1CCCCN1C(=O)Cn1c(C(=O)OC)cc2occc21` (stereo not drawn), the inhibition (stronger effect = higher value) was 8.8% (inactive).

For `CC(C)C(=O)N1CCN(c2nc3ccccc3c3nnc(-c4cccs4)n23)CC1`, the inhibition result was “inactive”. Consider `CCc1nnc2c3ccccc3nc(N3CCN(c4cccc(Cl)c4)CC3)n12`, for which the inhibition runs as follows: (stronger effect = higher value) 73.1% (active); under setting [1], 33.5%. Consider `Cc1cc2n(n1)CCCN2CC(=O)N1CCN(c2cccc(Cl)c2)CC1`, for which the inhibition (stronger effect = higher value) was 5.3% (inactive). On to `O=C1CC(C(=O)N2CCN(c3ccccc3F)CC2)CN1Cc1ccccc1` (stereo not drawn), for which the inhibition entry was “inactive”. On to `COc1cccc(CCC(=O)N2CCCC(c3nnc4n3CCCCC4)C2)c1` (stereo not drawn), for which the inhibition was 2.6% (inactive) (stronger effect = higher value) and 2.1% under setting [1]. Take `O=c1c2cnc(N3CCCCC3)nc2ccn1CCc1ccccc1`: the inhibition entry was “inactive”. Regarding `O=C(c1ccco1)N1CCC(NS(=O)(=O)c2ccc(Cl)cc2)CC1`, the outcome was inactive. This molecule also displayed an inhibition under setting [1] of 0.2%. Turning to `O=C(Nc1ccccc1)c1cc(-c2cccs2)n(C2CCS(=O)(=O)C2)n1` (stereo not drawn), the inhibition was 1.7% (inactive) (stronger effect = higher value) and 9.1% under setting [1].

Turning to `Cc1cccc(-c2noc(Cn3cccn3)n2)c1`, the molecule was called inactive. The molecule also showed an inhibition under setting [1] of 3.8%.

Regarding `Cc1ccc(S(=O)(=O)NC2CCN(C(=O)Cc3ccc(Br)cc3)CC2)cc1`, the inhibition was 3.1% (inactive) (stronger effect = higher value) and 2% under setting [1].

For `O=C(C1CCN(S(=O)(=O)c2ccccc2)CC1)N1CC=C(c2ccccc2)CC1`, the molecule was called inactive. The inhibition under setting [1] stood at 1%. With `Cc1ccnc(N2CCCC(C(=O)NC3CCCC3)C2)n1` (stereo not drawn), the inhibition is, setting by setting: (stronger effect = higher value) 10.9% (inactive); under setting [1], 2.5%.

For the molecule `Cc1ccnc(N2CCCC(C(=O)N3CC=C(c4ccccc4)CC3)C2)n1` (stereo not drawn), the inhibition (stronger effect = higher value) was 46.1% (active) and the inhibition under setting [1] is 18%. For `Cc1ncc([N+](=O)[O-])n1Cc1csc(Cc2ccccc2)n1`, the inhibition (stronger effect = higher value) is 67% (active) and the inhibition under setting [1] stood at 30.1%.

Regarding `O=c1c2ccsc2ncn1Cc1nc(Cc2ccccc2)no1`, the inhibition result is “inactive”.

Consider `CC(NC(=O)Cc1csc(Cc2ccccn2)n1)c1ccc(F)cc1` (stereo not drawn), for which the molecule was called inactive. This molecule also displayed an inhibition under setting [1] of 5.1%. Turning to `O=C(Cc1ccccc1)NCc1nc(-c2ccc3c(c2)nnn3C2CCCC2)no1`, the inhibition entry was “inactive”.

For the molecule `O=C(NCc1cccc(C(F)(F)F)c1)C1CCCN(c2nccnc2Oc2ccccc2)C1` (stereo not drawn), under “stronger effect = higher value”, the inhibition was 15.6% (inactive). Take `COc1ccc(CNC(=O)N2CCC(c3ccn4ncc(C(=O)N5CCOCC5)c4c3)CC2)cc1`: the inhibition reads like this: (stronger effect = higher value) 0.7% (inactive); under setting [1], 3.8%. On the same counts, the results for `CCCCN(CCCC)S(=O)(=O)c1ccc2c(c1)CCCC(=O)N2` are 27.2% (inactive) and 13.8%. Take `COCCCN(Cc1ccco1)C(=O)Cn1cnc2onc(-c3ccc(Cl)cc3)c2c1=O`: the inhibition result was “inactive”.

Consider `CCCn1nc(C(=O)N2CCCN(C(C)=O)CC2)ccc1=O`, for which the inhibition result was “inactive”.

On to `NCc1c2n(c(=O)n(CC(=O)Nc3ccc4c(c3)OCCO4)c1=O)CCCCC2`, for which the inhibition entry was “inactive”. `Cc1cccc(CNS(=O)(=O)c2cc(-c3csc(C)n3)sc2C)c1`: the inhibition (stronger effect = higher value) was 63.6% (active) and the inhibition under setting [1] is 21.2%. For the molecule `Cc1sc(-c2ccc(=O)[nH]n2)cc1S(=O)(=O)NCc1cccnc1`, the inhibition result is “inactive”. On the same count and under the same terms, as for `CCc1nc(-c2cc(S(=O)(=O)NCc3ccccc3)c(C)s2)no1`, the entry is “inactive”; as for `CCNS(=O)(=O)c1cc(-c2ccc(=O)n(CC)n2)sc1C`, “inactive”. In the case of `CCc1nc(-c2cc(S(=O)(=O)NCc3ccc(F)c(Cl)c3)c(C)s2)cs1`, the inhibition (stronger effect = higher value) is 43.9% (active) and the inhibition under setting [1] is 15.2%.

As to `Cc1sc(C(=O)N2CCCC2)c2ncnc(NCc3ccc(F)c(Cl)c3)c12`, the inhibition is 23.9% (inactive) (stronger effect = higher value) and 14.4% under setting [1]. Regarding `CN1CCN(CC2CCN(C(=O)Cc3cccc4ccccc34)CC2)CC1`, the inhibition (stronger effect = higher value) was 17.7% (inactive). As to `COc1cccc(-c2noc(Nc3cccc(C)c3)n2)c1`, the call was inactive. In addition, the inhibition under setting [1] is 3.1%. For the molecule `COc1cccc(Nc2c3c(nc4ccccc24)CCC3)c1`, the inhibition runs as follows: (stronger effect = higher value) 62.3% (active); under setting [1], 22%. Regarding `Fc1cccc(Nc2c3c(nc4ccccc24)CCC3)c1`, the inhibition (stronger effect = higher value) is 55.5% (active) and the inhibition under setting [1] amounted to 2.3%.

For the molecule `COc1cccc(Nc2nc(N3CCN(c4ccccc4)CC3)nc3c2cnn3C)c1`, the inhibition is, setting by setting: (stronger effect = higher value) 5.8% (inactive); under setting [1], 6.1%. As to `CCc1cccc(NC(=O)C2CCCN(S(=O)(=O)c3c(C)noc3C)C2)c1` (stereo not drawn), the call was inactive. Under setting [1], this molecule gave an inhibition of 13.3%. Take `O=C1CSCN1CC(=O)N1CCCCC1c1cc2ccccc2[nH]1` (stereo not drawn): the inhibition result is “inactive”. For the molecule `COc1ccc(-n2ccn(CC(=O)Nc3cccc(F)c3)c2=O)cc1`, the inhibition entry is “inactive”. As to `COc1ccc(C2=Nc3ccccc3N(Cc3cccc(F)c3)C(=O)C2)cc1`, the inhibition was 30.2% (inactive) (stronger effect = higher value) and 8.7% under setting [1]. The corresponding values for `COc1ccc(C2=Nc3ccccc3N(CC(=O)Nc3cccc(F)c3)C(=O)C2)cc1` are 40.3% (active) and 12.6%. In the case of `CNC(=O)N1C[C@@H](CN(C)C)[C@@H](C2CCN(CCC(C)C)CC2)C1`, the call was inactive. In addition, the inhibition under setting [1] is 13.1%. On the same counts, the results for `COc1ccc(CNS(=O)(=O)c2ccc3onc(C(=O)N4CCCCC4)c3c2)cc1OC` are “inactive” and 3.7%. In the case of `Cc1ccc(NC(=O)c2ncoc2-c2ccco2)cc1Cl`, the inhibition result is “inactive”. Regarding `O=C(Nc1nc(-c2ccco2)c(-c2ccco2)s1)c1ccccc1`, the inhibition is, setting by setting: (stronger effect = higher value) 71.2% (active); under setting [1], 27.2%. With `CCN1CCc2nc(NC(=O)c3ccccc3)sc2C1`, the inhibition entry is “inactive”.

Take `CC(=O)c1c(C)[nH]c(C(=O)Nc2nc(-c3ccco3)c(-c3ccco3)s2)c1C`: the inhibition is, setting by setting: (stronger effect = higher value) 52.8% (active); under setting [1], 25%. In the case of `O=C(NCc1ccccc1)c1cc(-c2ccco2)on1`, the inhibition result was “inactive”.

The values above are taken from PubChem BioAssay AID1794835 (Parasite Biology Lab, Institute for Biomedicine and …, 2023).
